We go through eight molecules from PubChem BioAssay (NCI).

Common to all, as to assay: NCI-60 one-dose screen, 48 h (100 = growth as untreated, 0 = no growth, -100 = all killed)
Holding throughout (settings): 10 µM unless noted

The test system of assay [1] is NCI-H23 lung.
Assay [2] concerns NCI-H226 lung.
For assay [3], the system named is NCI-H322M lung.
The subject of assay [4] is HOP-62 NSCLC.
For assay [5], the system named is NCI-H460 lung.
In assay [6] the test system is HOP-92 NSCLC.
Assay [7] relates to NCI-H522 lung.
The test system of assay [8] is A549/ATCC NSCLC.
Assay [9] deals with 786-0 renal.
The test system of assay [10] is COLO 205 colon.
Assay [11] deals with DU-145 prostate.
The test system of assay [12] is K-562 leukemia.
In assay [13] the test system is MALME-3M melanoma.
In assay [14] the test system is RXF 393 renal.
The subject of assay [15] is SF-268 CNS.
In assay [16] the test system is SF-295 CNS.
Assay [17] has as its system SF-539 CNS.
Assay [18] concerns UACC-257 melanoma.
In assay [19] the test system is M14 melanoma.
The test system of assay [20] is MDA-MB-231 breast.

Compounds without any hit were thinned out: in the full panel of roughly 83,000, 20% have a hit.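 Growth was measured after 48 h exposure to one concentration of compound in 96-well plates. Values under 10 count as active.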 A number with no mark means an inactive call. Calls of active or inactive are those of the source.

Turning to `c1ccc(OCc2nnc(-c3ccc(Oc4ccccc4)cc3)o2)cc1`, the growth in assay [1] was 94.2%; in assay [2], 93.7%; in [3], 106%; in [4], 86.4%; in assay [5], 104%; in assay [6] it was 84.6%. Besides, the growth was 86.8% in [7]; 96% in assay [8]; 99.1% in assay [9]; 104% in assay [10]; 99.1% in assay [11]; 93.2% in assay [12]. For the same molecule, the growth is 101% in assay [13]; 106% in assay [14]; 89.2% in assay [15]; 103% in [16]; 103% in assay [17]; 109% in assay [18]. The growth in assay [19] is 98.2%.
Take `O=C(/C=C/c1sc(Cl)nc1Cl)c1ccccc1`: the growth in assay [1] was 95.2%; in assay [2] it was 99.7%; in assay [3] it was 95%; in assay [4] it was 101%; in assay [5] it was 102%; in [6], 94.3%. For the same molecule, the growth in assay [7] was 93%; in [8], 99.9%; in assay [9], 97%; in [11] it was 99.1%; in assay [12], 10.8%; in assay [13], 95.7%. Further, the growth in assay [20] is 98.7%; in assay [14] it was 99.7%; in assay [15] it was 104%; in assay [16], 102%; in assay [17], 72.3%; in [18] it was 94.9%. Further, the growth in [19] is 79.8%.
Consider `CC(C)C(=O)Nc1ccc(-c2nc(-c3cccc(OCCN4CCOCC4)c3)c(-c3ccnc(Br)c3)[nH]2)cc1`, for which the growth in assay [1] is 55.6%; in [2], 76.4%; in assay [3], 67.8%; in assay [4], 55.2%; in [5] it was 63.6%; in [6] it was 61.3%. The growth in assay [7] was 68.7%; in assay [8] it was 63%; in assay [9] it was -19.3% (active); in [11], 71.5%; in assay [12] it was 2.82% (active); in assay [13] it was 33.6%. Further, the growth in assay [20] was 57.6%; in assay [14] it was -35.3% (active); in [15], 60.3%; in assay [16], -57.7% (active); in assay [17] it was 24.3%; in [18], 56.6%. The growth in [19] is 59.7%.
On to `O=CN(SSN(C=O)C1CCCCC1)C1CCCCC1`, for which the growth in assay [1] is 115%; in [2], 91.9%; in assay [3] it was 110%; in assay [4], 95.4%; in assay [5], 125%; in [6] it was 135%. The growth in [7] was -25.1% (active); in assay [8], 119%; in assay [9], 105%; in assay [11], 115%; in assay [12] it was 52.3%; in assay [13], 73.9%. Further, the growth in assay [20] was 102%; in assay [14], 12.4%; in assay [15], 103%; in assay [16], 105%; in assay [17], 102%; in assay [18], 124%. For the same molecule, the growth in assay [19] was 92.7%.
For the molecule `COc1cccc(/C=C2\C=C(c3ccccc3)N(Cc3ccccc3)C2=O)c1`, the growth in assay [1] is 71.1%; in assay [2], 73%; in assay [3], 51%; in [4] it was 69.4%; in assay [5], 72.3%; in assay [6], 18.1%. Besides, the growth in assay [7] is 56.4%; in [8] it was 47.9%; in assay [9], 57.3%; in assay [10] it was 74.3%; in assay [11] it was 93.9%; in assay [12], 36.1%. The growth was 98.2% in assay [13]; 39.8% in assay [14]; 56.2% in [15]; 44.6% in assay [16]; 53.3% in [17]; 83.3% in assay [18]. In addition, the growth in [19] was 5.88% (active).
With `C=C1C(=O)O[C@H]2[C@H]1CC/C(COC(=O)CSCC(=O)OC/C1=C/CC[C@@]3(C)O[C@H]3[C@H]3OC(=O)C(=C)[C@@H]3CC1)=C\CC[C@@]1(C)O[C@@H]21`, the growth in [1] is 58.1%; in [2], 91.6%; in [3] it was 90.7%; in assay [4] it was 92.7%; in [5], 73.9%; in assay [6], -16.9% (active). Moreover, the growth in [7] was -69.7% (active); in [8], 72.8%; in [9] it was 7.49% (active); in assay [11], 50.3%; in [12] it was 9.77% (active); in assay [13], -10.3% (active). For the same molecule, the growth is -16.8% (active) in [20]; -86.3% (active) in assay [14]; 57.8% in [15]; 88.1% in assay [16]; 19.3% in assay [17]; 9.23% (active) in assay [18]. Also, the growth in [19] was 1.21% (active).
As for `CCCCC[C@H](O)C/C=C1/C(=O)C=C[C@@H]1C/C=C\CCCC(=O)OC`, the growth in [1] is 67.9%; in [2] it was 70.4%; in assay [3], 79.7%; in assay [4], 34%; in assay [5], 46.8%; in [6], 108%. For the same molecule, the growth in [7] was 30.4%; in assay [8], 72%; in assay [9], 44%; in assay [10], 62.8%; in assay [11], 53.2%; in assay [12] it was 5.84% (active). Further, the growth in assay [13] is 107%; in [14], 70.8%; in [15], 34.9%; in assay [16], 82.2%; in [17] it was 91.3%; in [18], 74.5%. In addition, the growth in [19] was 13.6%.
Consider `Clc1ccc2c(c1)N(CCCN1CCCC1)c1ccccc1S2`, for which the growth in assay [1] is 62.5%; in assay [2] it was 88.2%; in assay [3], 36.3%; in assay [4], 56.4%; in assay [5], 30%; in [6], -4.23% (active). Moreover, the growth in [7] was 71.1%; in assay [8], 58.6%; in assay [9], 45.1%; in assay [10] it was -30.8% (active); in assay [11], 59.1%; in assay [12] it was 0.508% (active). For the same molecule, the growth was 7.63% (active) in assay [13]; 23.6% in [14]; 30% in [15]; 54.6% in assay [16]; 15.3% in [17]; 85.8% in assay [18]. The growth in assay [19] is -47% (active).
